Screens (PubChem)
T cruzi growth – T. cruzi proliferation inhibition; T. cruzi beta-gal in NIH3T3, GalScreen luminescence, 90 h; inhibition, % at 8.34 µM; hit rate 5.9% among 77,000;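 active = mean inhibition above about 93%, with at least 55% of replicates each passing it, limit read from the data, passing the limit was not always enough; inconclusive = only one of those two conditions holds; inactive = neither condition holds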
C diff HTS – C. difficile growth inhibition; hit rate 0.25% among 86,000; growth activity, negative = inhibition, % at 16 µg/mL (by protocol); Clostridium difficile clinical isolate growth, OD600, 24 h; active compounds read low;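 active = mean growth activity at or below -80% and every replicate also at or below -80%; inconclusive = mean at or below -80% but some replicate above -80%; inactive = mean growth activity above -80%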;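 note: 0% = DMSO wells and -100% = levofloxacin 16 µg/mL wells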
Pf Dd2 growth – P. falciparum Dd2 growth inhibition; SYBR Green, 72 h; active compounds read low; activity change, % at 10 µM; hit rate 2.3% among 94,000; in the data active = activity change below about -80%; inconclusive = no clear call, values can overlap the other calls
An asterisk follows results filed as active; ? = inconclusive; / = no result given; ! = not active in a repeat. Only some compounds are listed: those with a hit (about 6.7% of all), similar ones and a draw of the others.

SMILES	T cruzi growth	C diff HTS	Pf Dd2 growth
COc1ccc(S(=O)(=O)N(C)C[C@H]2OCCCC[C@@H](C)Oc3ccc(N(C)C)cc3C(=O)N([C@H](C)CO)C[C@@H]2C)cc1	36	-2	-83*!
CCCNC(=O)N1C[C@@H]2[C@H](c3ccccc31)[C@H](CO)N2C(=O)NC(C)C	5	-8	2
COc1ccc(C#Cc2ccc([C@H]3[C@H](CO)N4CCCCN(C(=O)Nc5ccccc5)C[C@@H]34)cc2)cc1	72	2	-52
CC(C)C#Cc1ccc2c(c1)O[C@H](CN(C)C(=O)c1ccncc1)[C@H](C)CN([C@H](C)CO)S2(=O)=O	39	-2	26
C[C@H](CO)N1C[C@H](C)[C@H](CN(C)C(=O)c2cc(Cl)cc(Cl)c2)OCc2ccccc2-c2c(n(C)c3ccccc23)C1=O	/	1	-87*
C[C@H](CO)N1C[C@H](C)[C@@H](CN(C)C(=O)Nc2ccc3c(c2)OCO3)OCCCC[C@H](C)Oc2ccc(NC(=O)Nc3ccc(C(F)(F)F)cc3)cc2C1=O	91	8	-57
CC(C)NC(=O)Nc1cccc2c1O[C@@H](CN(C)Cc1ccccc1)[C@@H](C)CN([C@H](C)CO)C2=O	-1	0	3
C[C@H](CO)N1C[C@H](C)[C@@H](CN(C)C(=O)Nc2cccc3ccccc23)Oc2ccc(NC(=O)Nc3ccc(C(F)(F)F)cc3)cc2CC1=O	36	15	-85*
O=C(C[C@@H]1C=C[C@H](NC(=O)Nc2cc(F)ccc2F)[C@H](CO)O1)Nc1ccc(-c2ccccc2)cc1	/	-2	/
O=C(C[C@H]1CC[C@@H]2[C@H](COC[C@H](O)CN2C(=O)Nc2ccc(C(F)(F)F)cc2)O1)NC1Cc2ccccc2C1	38	-100*!	-14
CO[C@@H]1CN(C)C(=O)c2ccc(NC(=O)C3CCC3)cc2OC[C@H](C)N(Cc2ccncc2)C[C@H]1C	15	/	/
C[C@@H]1CN([C@H](C)CO)S(=O)(=O)c2ccc(/C=C/c3ccccc3)cc2O[C@H]1CN(C)C(=O)Nc1cc(F)ccc1F	/	11	-84*
CCCN1[C@H](C(=O)OC)[C@@H](CO)[C@@H]2Cn3c(ccc(C4=CCCCC4)c3=O)[C@@H]21	43	-1	7
O=C(Cc1ccccn1)NCC[C@@H]1CC[C@@H](NC(=O)Nc2ccc(F)cc2)[C@H](CO)O1	27	4	5
C[C@@H]1CCCCO[C@@H](CN(C)C(=O)Nc2ccc(C(F)(F)F)cc2)[C@H](C)CN([C@@H](C)CO)C(=O)c2cc(NC(=O)Nc3ccc4c(c3)OCO4)ccc2O1	112*	-3	15
COc1ccc(-c2ccc([C@@H]3[C@H]4CN(C(=O)C5CCCC5)CC(=O)N4[C@H]3CO)cc2)cc1	/	-4	-66
O=C(O)[C@@H]1[C@@H](CO)[C@@H]2Cn3c(ccc(C4=CCCCC4)c3=O)[C@@H]2N1Cc1ccccc1F	10	6	-8
O=C(Nc1ccc(F)cc1)N1CCCCN2[C@H](CO)[C@H](c3ccc(C#Cc4ccccc4)cc3)[C@@H]2C1	19	-11	-83*
C[C@H]1CN([C@@H](C)CO)S(=O)(=O)c2ccc(C#Cc3ccncc3)cc2O[C@H]1CN(C)C	10	7	-30
CNC[C@@H]1Oc2cc(-c3cncnc3)ccc2S(=O)(=O)N([C@@H](C)CO)C[C@H]1C	46	-5	/
COc1ccc2c3c([nH]c2c1)[C@@H](CO)N(C(=O)CN(C)C)CC31CCN(CC2CCCCC2)CC1	/	5	-87*
CCc1cnc(N2[C@H](CO)[C@@H](c3ccccc3)[C@@H]2C#N)s1	2	8	-2
Cc1ccc(S(=O)(=O)Nc2ccc3c(c2)C(=O)N([C@H](C)CO)C[C@@H](C)[C@H](CN(C)S(=O)(=O)c2ccc(Cl)cc2)OCCCC[C@@H](C)O3)cc1	55	-1	-81*
O=C(C[C@@H]1CC[C@@H]2[C@H](COC[C@H](O)CN2C(=O)Nc2cc(Cl)cc(Cl)c2)O1)NCC1CC1	/	24	-3
CC(C)NC(=O)N[C@H]1CC[C@H](CCN)O[C@@H]1CO	-17	/	17
SMILES	T cruzi growth	C diff HTS	Pf Dd2 growth
COc1ccc(S(=O)(=O)Nc2ccc3c(c2)C(=O)N([C@H](C)CO)C[C@@H](C)[C@H](CN(C)C(=O)NC(C)C)OCCCC[C@@H](C)O3)cc1	-35	-2	/
Cc1noc(C)c1S(=O)(=O)N(C)C[C@@H]1OCCCC[C@@H](C)Oc2ccc(NC(=O)Nc3ccccc3)cc2C(=O)N([C@@H](C)CO)C[C@H]1C	/	5	-24
C[C@H]1CN([C@@H](C)CO)C(=O)Cc2cc(NC(=O)NC3CCCCC3)ccc2O[C@H]1CN(C)C(=O)Nc1cccc2ccccc12	14	-17	-9
CCS(=O)(=O)Nc1ccc2c(c1)C(=O)N(C)C[C@@H](OC)[C@H](C)CN(Cc1nccs1)[C@H](C)CO2	-25	/	14
CCCC#Cc1ccc([C@@H]2[C@H](CO)N3CCCCN(S(=O)(=O)Cc4ccccc4)C[C@@H]23)cc1	83	-90*	-84*
C[C@@H]1CN([C@@H](C)CO)C(=O)c2cc(NC(=O)NC3CCCCC3)ccc2O[C@@H](C)CCCCO[C@H]1CN(C)CC1CCCCC1	84	/	-85*
C[C@H]1CN([C@@H](C)CO)S(=O)(=O)c2ccc(-c3ccc(F)cc3)cc2O[C@H]1CN(C)S(C)(=O)=O	/	-5	-2
O=C(C[C@H]1CC[C@@H]2[C@H](COC[C@@H](O)CN2C(=O)Nc2cc(Cl)cc(Cl)c2)O1)N1CCOCC1	30	55	/
O=C(Nc1ccccc1F)N1CCCCN2[C@H](CO)[C@@H](c3ccc(C4=CCCC4)cc3)[C@@H]2C1	79	6	9
Cc1noc(C)c1NC(=O)N(C)C[C@H]1Oc2ccc(NC(=O)C3CC3)cc2CC(=O)N([C@@H](C)CO)C[C@H]1C	-16	4	-83*
C[C@@H]1CN([C@@H](C)CO)S(=O)(=O)c2ccc(-c3cccc(C#N)c3)cc2O[C@@H]1CN(C)C(=O)C1CC1	44	0	-13
O=C(C[C@@H]1CC[C@H]2[C@@H](COC[C@@H](O)CN2S(=O)(=O)c2cccc(Cl)c2)O1)Nc1ccccc1	-4	12	15
O=C(C1CCCC1)N1C[C@@H]2[C@H](c3ccccc31)[C@@H](CO)N2C(=O)c1cccnc1	39	-4	18
Cc1cccc(-c2ccc(C3[C@@H]4CN(C(=O)Nc5ccc(F)cc5)C[C@H]3N4)cc2)c1 (stereo not given in full)	/	-91*!	-13
O=C(N[C@@H]1CC[C@H](CC(=O)N2CCOCC2)O[C@@H]1CO)c1ccccn1	-2	2	13
C[C@H](CO)N1C[C@H](C)[C@@H](CN(C)Cc2ccc(Oc3ccccc3)cc2)Oc2ccc(NC(=O)Cc3cn(C)c4ccccc34)cc2C1=O	62	11	-84*
COc1cccc(C#Cc2ccc3c(c2)[C@H]2[C@H](CCN2C(=O)c2ccccc2F)[C@H](CO)N3)c1	60	-2	-28
N#Cc1cccc(-c2ccc(C3[C@@H]4CN(C(=O)Nc5ccccc5)C[C@H]3N4)cc2)c1 (stereo not given in full)	/	39	-31
O=C(NCC(F)(F)F)[C@H]1[C@H](CO)[C@H]2Cn3c(cccc3=O)[C@@H]1N2C(=O)C1CCCC1	9	-1	13
O=C(Nc1ccc(F)cc1)N1CCCCN2[C@@H](CO)[C@H](c3ccc(C#CC4CC4)cc3)[C@@H]2C1	53	43	-55
